Laboratory results published in PubChem BioAssay (NCATS).
Unmarked numbers belong to inactive results. Calls of active or inactive are those of the source. Calls follow the shape of the dose curve; as a rule, active = well fitted inhibition curve with a large enough effect; inconclusive = small, poorly fitted or top-dose-only effect; inactive = flat fitted curve, though single readings scatter.

Each molecule was assayed against Luciferin 4-monooxygenase (Photinus pyralis) (UniProt P08659) (assay: Primary firefly luciferase (FLuc) qHTS assay for identification of artifact compounds. (AID 1845220; also: nearly all actives have a fitted effect of over 60% in size)). Settings: purified firefly luciferase, luminescence, 5 min; series mostly up to 54.1 µM; activity change, negative = inhibition: at the top concentration.
Description: PI: Alexander Tropsha Ph.D.
UNC Eshelman School of Pharmacy
University of North Carolina, Chapel Hill, North Carolina
Hits from high-throughput screening (HTS) of chemical libraries are often false positives due to their interference with the assay detection technology. In response to this problem, we generated the largest publicly available library of chemical liabilities and developed a free webtool to predict HTS artifacts, both of which are described herein. More specifically, we generated, curated, and integrated HTS datasets for thiol reactivity, redox activity, and luciferase (firefly and nano) activity. Using these curated datasets, we developed and validated several Quantitative Structure-Interference Relationship (QSIR) models to predict nuisance behavior. […] These models were employed for virtual profiling of the National Center for Advancing Translational Science's (NCATS) in-house library, and 256 compounds for each assay were selected for the experimental validation of nuisance behavior. The BA for these external predictions ranged from 58 to 78% for compounds within the applicability domains of the models. […] The models developed in this study, along with aggregation models previously developed by our group (SCAM Detective) were implemented in "Liability Predictor," an online tool which may be used as part of chemical library design or for triaging HTS hits. Both the models and the curated datasets are publicly available at https://liability.mml.unc.edu/.
SEQUENCE No. (e.g., 1, 2, 3, etc.); […] (e.g., Cells, Incubation, Reagent, etc.); VALUE; DESCRIPTION.
1; Reagent; 3 uL; Luciferase substrate mixture.
2; Compounds and control; 16 nL; Kalypsis pin tool (Wako USA) equipped with a 1536-well pin head.
4; Reagent; 1 uL; Luciferase enzyme.
6; Detection; Luminescence, ViewLux microplate reader.
NOTES (numbers refer to Sequence numbers above)
1. 3 uL of luciferase substrate mixture containing D-luciferin and ATP (final concentrations of 10 uM and 10 uM, respectively) in assay buffer (10 mM Mg-acetate, 0.01% Tween-20, 0.05% bovine serum albumin, 50 mM Tris acetate, pH 7.6) was dispensed into all wells of a 1536-well assay plate (solid-bottom white plate; Greiner Bio One, Monroe, NC).
2. A Wako Pin-tool (Wako Automation, Richmond, VA) was used to transfer 16 nL of compounds (consisting of 7-plates in qHTS format, final concentration range 18.3 nM to 114 uM) or control PTC124 (final concentration range 1.22 nM to 40 uM).
3. 15 min. incubation at room temperature protected from light.
4. 1 uL of luciferase enzyme (final concentration 10 nM, Photinus pyralis luciferase) or buffer was dispensed for a final assay volume of 4 uL.
5. Plates were centrifuged (121xg, 15 seconds) and incubated for 5 minutes.
6. Samples were read for luminescence on a ViewLux CCD imager (PerkinElmer). Data were normalized to no-enzyme (0% activity) and no-inhibitor (DMSO; 100%) controls and the resulting percent inhibition data were fitted to a 4-parameter Hill equation using NCATS in-house software.

Q: Which “activity change, negative = inhibition” value does the source give for `CCCN(CCc1ccsc1)C1CCc2c(O)cccc2C1` (stereo not given) here?
A: 4.26%

Q: With `CC(NCCCc1cccc(C(F)(F)F)c1)c1cccc2ccccc12` (stereo not given) as the molecule, how does the “outcome” value read?
A: inactive [at 25.7 µM]

Q: For `N#Cc1ccc(COc2ccc(-c3cccc4nc(NC(=O)C5CC5)nn34)cc2)cn1`, which “activity change, negative = inhibition” value is on record?
A: 0.492%

Q: `Nc1nc2c(nc(Br)n2[C@@H]2O[C@@H]3COP(=O)(O)O[C@H]3[C@H]2O)c(=O)[nH]1` was tested. Which “activity change, negative = inhibition” value did it give?
A: -2.32%

Q: Which “outcome” value does the source give for `COc1ccc(-c2csc(NC(=O)[C@H]3CCCCN3S(=O)(=O)c3ccc(C)cc3)n2)cc1` here?
A: inactive

Q: How did the “activity change, negative = inhibition” value turn out when `NC(N)=N/N=C/c1ccccc1Cl` was run?
A: 1.13%

Q: Which “outcome” value does the source give for `C=CC(C)(O)CC[C@@H]1[C@@]2(C)CCCC(C)(C)C2CC[C@@]1(C)O` (stereo not given in full) here?
A: inactive

Q: `Cc1cc(C)c(S(=O)(=O)n2cc(C)cc2C)c(C)c1` was tested. Which “outcome” value did it give?
A: inactive

Q: For `COc1ccc(C#Cc2ccc(C(=O)N3CCC[C@@H](O)C3)c(F)c2)cc1`, which “activity change, negative = inhibition” value is on record?
A: -7.41%

Q: For `C/C=C(\C)C(=O)O[C@H]1C=C(CO)C(=O)[C@H](OC(C)=O)[C@H]1C(C)C`, which “activity change, negative = inhibition” value is on record?
A: -3.04%

Q: How did the “outcome” value turn out when `CNc1nc(NCc2ccc(NS(C)(=O)=O)cc2Cl)cc(-c2ccccn2)n1` was run?
A: inactive

Q: For `C=C1CC[C@@H](O)[C@]2(C)CC[C@H]3C(=C)C(=O)O[C@@H]3[C@@H]12`, which “activity change, negative = inhibition” value is on record?
A: -2.74%

Q: With `O=C(NCCN1CCC(n2c(=O)[nH]c3ccccc32)CC1)c1ccc2ccccc2c1` as the molecule, how does the “outcome” value read?
A: inactive

Q: With `Fc1ccc2[nH]ccc2c1-c1nc(N2CCOCC2)c2sc(CN3CCN(CC4CC4)CC3)cc2n1` as the molecule, how does the “activity change, negative = inhibition” value read?
A: 1.22%

Q: `CC(=O)O[C@H]1CC2C(COC(=O)CC(C)C)=CO[C@@H](OC(=O)CC(C)C)C2[C@]12CO2` (stereo not given in full) was tested. Which “activity change, negative = inhibition” value did it give?
A: 2.32% [at 25.7 µM]

Q: How did the “activity change, negative = inhibition” value turn out when `C=C1C(=O)O[C@@H]2C3C(=C(C)[C@@H](O)[C@@H](OC(=O)/C(=C/C)COC(C)=O)[C@@H]12)C(=O)[C@H]1O[C@@]31C` (stereo not given in full) was run?
A: -3.18% [at 25.7 µM]

Q: With `C[C@H](Nc1ncnc2nc[nH]c12)c1cc2cccc(Cl)c2c(=O)n1-c1ccccc1` as the molecule, how does the “activity change, negative = inhibition” value read?
A: 0.953%

Q: How did the “activity change, negative = inhibition” value turn out when `O=C(Nc1ccc(-c2ccnc(Nc3ccc(N4CCOCC4)cc3)n2)cc1)C1CCCN1` (stereo not given) was run?
A: -28.3%

Q: For `C=C1CCC2[C@](C)(CCC[C@@]2(C)C=O)[C@H]1CC/C(C)=C/CO` (stereo not given in full), which “outcome” value is on record?
A: inactive

Q: For `O=S(=O)(Nc1ccccc1N1CCCCC1)c1ccc(Cl)s1`, which “outcome” value is on record?
A: inactive

Q: With `CC(OC1OCCN(Cc2n[nH]c(=O)[nH]2)C1c1ccc(F)cc1)c1cc(C(F)(F)F)cc(C(F)(F)F)c1` (stereo not given) as the molecule, how does the “activity change, negative = inhibition” value read?
A: 3.91%

Q: How did the “outcome” value turn out when `Cc1ccnc(NC(=O)C(C)c2cccc(C(=O)c3ccccc3)c2)c1` (stereo not given) was run?
A: inactive

Q: With `O=c1[nH]cnc2c([C@@H]3N[C@H](CO)[C@@H](O)[C@H]3O)c[nH]c12` as the molecule, how does the “outcome” value read?
A: inactive

Q: With `CCOC(=O)c1cnn(-c2ccccc2)c1NC(=O)c1cc2nc(-c3ccco3)cc(C(F)(F)Cl)n2n1` as the molecule, how does the “outcome” value read?
A: inactive

Q: With `C[C@@H](N[C@H]1CCCC[C@@H]1NC(=O)c1ccc(Cl)cc1)c1cccc2ccccc12` as the molecule, how does the “outcome” value read?
A: inactive

Q: For `COc1ccc2nc(-c3cc(OC)c(OC)c(OC)c3)cc(C(=O)NCC(=O)Nc3ccc(C(C)=O)cc3)c2c1`, which “activity change, negative = inhibition” value is on record?
A: -13.1%

Q: For `CCn1c(=O)c(-c2ccc(Cl)cc2Cl)cc2cnc(Nc3ccc(N4CCNCC4)c(F)c3)nc21`, which “activity change, negative = inhibition” value is on record?
A: 1.54%

Q: For `CN1CCN(C2=Nc3ccccc3Nc3ccc(OS(=O)(=O)C(F)(F)F)cc32)CC1`, which “outcome” value is on record?
A: inactive

Q: How did the “outcome” value turn out when `O=C(O)C1=CO[C@@H](O[C@@H]2O[C@H](CO)[C@@H](O)[C@H](O)[C@H]2O)[C@@H]2C(CO)=CC[C@H]12` was run?
A: inactive

Q: How did the “activity change, negative = inhibition” value turn out when `CC(=O)O[C@@H]1C2=C(O)C(=O)[C@](C)(OC(C)=O)C(=O)C2=CO[C@@]12O[C@@H](C)CC[C@H]2OC(C)=O` was run?
A: -5.05% [at 25.7 µM]

Q: How did the “outcome” value turn out when `CCCc1cc(C)[nH]c(=O)c1CNC(=O)c1cc(-c2ccc(N3CCN(C(C)C)CC3)nc2)cc2c1cnn2C(C)C` was run?
A: inactive

Q: Which “outcome” value does the source give for `C=C(COC(=O)C(O)C(O)CN)C12OC1C1(C)C(=CC2=O)C(O)C(O)CC1C` (stereo not given) here?
A: inactive

Q: How did the “activity change, negative = inhibition” value turn out when `C=C1C(=O)O[C@@H]2C(OC(=O)/C(C)=C\C)/C(C)=C\C(=O)/C=C(\C)C[C@H](O)[C@@H]12` (stereo not given in full) was run?
A: -5.65%

Q: `COc1cc(CN(CCN)C(=O)c2cccs2)ccc1OCc1ccccc1` was tested. Which “activity change, negative = inhibition” value did it give?
A: 0.997%

Q: Which activity change, negative = inhibition does the source give for `CC(=O)O[C@@H]1[C@@H](O)[C@H](O[C@@H]2[C@@H](O)[C@@H](O)[C@H](O[C@H]3[C@H](O[C@H]4[C@H](O[C@H]5CC[C@@]6(C)C(CC[C@]7(C)C6CC=C6[C@@H]8CC(C)(C)CC[C@]8(C(=O)O)CC[C@]67C)[C@]5(C)CO)O[C@H](CO)[C@@H](O)[C@@H]4O)OC[C@@H](O)[C@@H]3O)O[C@H]2C)OC[C@H]1O` (stereo not given in full) here?
A: -4.72% [at 11.6 µM]

Q: `CCNC1(C(N)=O)CCN(c2ncnc3c2nc(-c2ccccc2Cl)n3-c2ccc(Cl)cc2)CC1` was tested. Which “outcome” value did it give?
A: inactive

Q: `C=C(C(=O)O[C@H]1C/C(C)=C/CC/C(CO)=C/[C@H]2OC(=O)C(=C)[C@H]12)C(O)CO` (stereo not given in full) was tested. Which “outcome” value did it give?
A: inactive

Q: How did the “activity change, negative = inhibition” value turn out when `CC1(CO)CC2C(O)C3=C(CC(C)(O)C2C1)C(=O)OC3` (stereo not given) was run?
A: -5.15%

Q: Which “activity change, negative = inhibition” value does the source give for `CCCC(CCC)C(=O)NCc1ccc2c(cnn2-c2ccccc2OC)c1` here?
A: 0.755%

Q: How did the “activity change, negative = inhibition” value turn out when `CCCCc1ccc(NS(=O)(=O)c2ccc(F)cc2)cc1` was run?
A: 2.51%
